# Assay results: PubChem BioAssay (NCI)
# This is part of a sample that, as a whole, favours compounds with a hit. Of some 83,000 tested, about 20% had one in any assay.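 Step 1: grow cells in 96-well plates. Step 2: add test compound at a single concentration. Step 3: incubate 48 h. Step 4: record percent growth.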 Values without a mark were called inactive. The source made the active and inactive calls. How the source made its calls: active means growth percent below 10; inactive means the rest.
# Tested on: HL-60(TB) leukemia
# Assay: NCI-60 one-dose screen, 48 h (100 = growth as untreated, 0 = no growth, -100 = all killed)
# Details: 10 µM unless noted
row,Compound,growth
1,COCCn1cc(-c2nc(-c3cc4cccnc4[nH]3)cs2)c2cc(OC)ccc21,55.5%
2,CC(=O)[C@@H]1CC[C@]2(C(N)=O)CC[C@]3(C)[C@H](CC[C@@H]4[C@@]5(C)CCCNC(C)(C)[C@@H]5CC[C@]43C)[C@@H]12,91%
3,CCOC(=O)c1cc(C(=O)c2cc(OC)cc(OC)c2)n2ccc3ccccc3c12,103%
4,CCCCCCCCC/C(=N\NC(=O)c1ccncc1)c1ccc(O)c(O)c1O,0.166% (active)
5,O=C(Nc1cccc(-n2cc(-c3ccncc3)c(-c3ccc(O)c(Cl)c3)n2)c1)c1cc(C(F)(F)F)cc(C(F)(F)F)c1,58.9%
6,CCN(CC)c1cc(/C=C/c2ccc(OC)c(OC)c2)nc2cc(F)c(F)cc12,112%
7,c1ccc2cc(C[n+]3ccn(CCCCCCn4cc[n+](Cc5ccc6ccccc6c5)c4)c3)ccc2c1,87.9%
8,O=C1Nc2ccc(Br)cc2C12Oc1ccccc1C1CC(c3ccc(F)cc3)=NN12 (stereo not drawn),92.9%
9,Cc1ccc2nc(Cl)c(Cn3nnnc3SCc3ccccc3)cc2c1,97.4%
10,Brc1cccc(-c2cc(-c3ccc4c(c3)OCCO4)[nH]n2)c1,12.3% [25 µM]
11,O=[N+]([O-])c1ccc(-c2cn3nc(-c4c[nH]c5ccccc45)sc3n2)cc1,95.3%
12,CCn1c(C)nc([N+](=O)[O-])c1Sc1nc(N)nc2nc[nH]c12,50.9%
13,Cc1cnc(-c2ccc(-c3ccc(NC(=O)Nc4c(F)cc(F)cc4F)cc3F)c3c2C(=O)NC3)[nH]1,58.1%
